Assay outcomes (PubChem)
M1 ag parental: counter-screen for M1 agonists: effect in parental CHO-K1 cells | Fluo-8 calcium fluorescence; scaled to maximal ATP response, vehicle zero | activation, % at 3 µM | hit rate 0.48% among 360,000; in the data active = activation above about 15%;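 note: untransfected CHO-K1 host cells lacking M1 receptor as counterscreen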
CHRM1 antagonist: human M1 muscarinic receptor antagonists, primary screen, CHO-K1 cells, Fluo-8 calcium fluorescence, 1536-well; CHO-K1 hM1, ACh EC80 antagonist; Muscarinic acetylcholine receptor M1 (Homo sapiens), P11229; hit rate 1.3% among 360,000; inhibition, % at 3 µM;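 active = percent inhibition above its own plate's cutoff, namely the mean of that plate's compound wells plus 3 SD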;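 note: peak over basal fluorescence ratio during 140 s after agonist addition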
Target sequence (P11229 whole entry, looked up): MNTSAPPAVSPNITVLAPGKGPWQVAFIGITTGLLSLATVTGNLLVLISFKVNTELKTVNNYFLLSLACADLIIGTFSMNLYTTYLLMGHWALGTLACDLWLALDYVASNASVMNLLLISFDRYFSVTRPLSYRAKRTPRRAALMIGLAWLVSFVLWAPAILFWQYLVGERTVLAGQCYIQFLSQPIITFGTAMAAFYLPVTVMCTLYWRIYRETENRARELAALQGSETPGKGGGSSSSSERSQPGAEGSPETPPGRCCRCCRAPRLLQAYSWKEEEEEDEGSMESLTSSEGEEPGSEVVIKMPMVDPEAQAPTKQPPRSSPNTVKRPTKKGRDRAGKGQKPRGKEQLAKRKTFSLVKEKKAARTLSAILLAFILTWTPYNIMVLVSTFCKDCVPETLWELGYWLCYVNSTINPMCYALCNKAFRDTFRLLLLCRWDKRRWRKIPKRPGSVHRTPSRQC
CHO-K1 Ca antag: counter-screen for M1 antagonists: effect in parental CHO-K1 cells | ATP-induced calcium, Fluo-8 fluorescence | inhibition, % at 3 µM | hit rate 0.6% among 360,000;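 active = inhibition above a per-plate cutoff, the plate's mean sample inhibition plus 3 SD, cut at about 24% in these data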
M1 ag: human M1 muscarinic receptor agonists, primary screen, Fluo-8 calcium fluorescence, CHO-K1 cells, HTS. Muscarinic acetylcholine receptor M1 (Homo sapiens), P11229. activation, % at 3 µM. CHO-K1 hM1, agonist mode; 0% DMSO, 100% acetylcholine EC100. hit rate 0.33% among 360,000;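 active = activation above the run's mean compound activation plus 3 SD, cut at about 16% in these data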;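 note: peak over basal fluorescence ratio within a 140 s kinetic read after compound addition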
CHO-K1 Ca PAM: nonselective calcium activators in parental CHO-K1 cells, primary screen, counter-screen for M1 PAM project, cell-based, Fluo-8 calcium fluorescence, full deck, 1536-well | ATP EC20; 0% at ATP EC20, 100% at ATP max | activation, % at 3 µM | hit rate 0.02% among 360,000;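 active = activation above the run cutoff, the mean activation of all test compounds plus 3 SD, cut at about 40% in these data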;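 note: peak over basal fluorescence ratio in a 140 s read after ATP addition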
M1 PAM: human M1 muscarinic receptor positive allosteric modulators, primary screen, CHO-K1 cells, Fluo-8 calcium fluorescence, 1536-well; activation, % at 3 µM; CHO-K1 hM1, ACh EC20; 0% = ACh EC20, 100% = maximal ACh; AID 588819, 2011; Muscarinic acetylcholine receptor M1 (Homo sapiens), P11229; hit rate 0.088% among 360,000; in the data active = activation above about 19%, passing the limit was not always enough
Large screens that a line does not name were inactive. A selection: hits, their analogues and other compounds. The true share with any hit is near 2.3%.

COc1ccc(N2CC(C(=O)N[C@H](C(=O)NC3CCCCC3)C(C)C)CC2=O)cc1 (stereo not given in full)	none
CCn1cc(C(=O)NCCCN2CC(C)CC(C)C2)c(=O)c2cc(S(=O)(=O)N(C)C3CCCCC3)ccc21 (stereo not given)	none
O=C(CSc1nc2c(c(=O)[nH]1)CCC2)Nc1cccc(Cl)c1	M1 ag 17.1
CC1=C(C(=O)Nc2ccccc2)C(c2ccco2)C(C#N)=C(SCC(=O)OC(C)C)N1 (stereo not given)	CHRM1 antagonist 32.6
CCOc1ncccc1C(=O)NC(C)CCc1ccccc1 (stereo not given)	M1 ag parental 19
CCOc1ccccc1NC(=O)CCNC(=O)N1CC(=O)Nc2ccccc21	none
Cn1c(=O)c2c(nc(N3CCCCCC3)n2CC(=O)c2ccccc2)n(C)c1=O	none
CCOC(=O)C1CCCN(CCC(=O)Nc2cc(OC)ccc2OC)C1 (stereo not given)	M1 ag 16.3
O=C(CC[C@H]1O[C@@H](n2cnc3c(NC(=O)c4ccccc4)ncnc32)[C@H](O)[C@@H]1O)NCC(F)(F)F	none
COC(=O)[C@H](CCSC)NC(=O)NCCC1=CCCCC1	none
CCOc1ccccc1CNC(=O)C1CCCN(c2nnc(C)c3c(C)n(-c4ccccc4)nc23)C1 (stereo not given)	CHRM1 antagonist 43
CCCN1CCN(CCCNC(=O)c2ccc3c(c2)NC(=O)c2ccccc2S3)CC1	CHRM1 antagonist 42
CS(=O)(=O)N1CCCCC1CCN1CCCCC1 (stereo not given)	none
Cc1[nH]c(=S)[nH]c(=O)c1Cc1c(O)ccc2ccccc12	M1 ag 35.0, M1 PAM 27.4
O=C(Nc1ccncc1)c1ccc(Cl)c(S(=O)(=O)N2CCCCC2)c1	none
COc1ccc(-c2c(-c3ccc(OC)nc3)c3ccccc3n2C)cc1	none
COC(=O)c1ccccc1NC(=O)COc1ccc2c(c1)OCO2	CHO-K1 Ca antag 29.7
O=C(O)c1cc(Br)ccc1NS(=O)(=O)c1cccc2nsnc12	CHO-K1 Ca antag 27.3
COC(=O)C1CC(O)CN1C(=O)Nc1cccc(C(F)(F)F)c1 (stereo not given)	CHO-K1 Ca antag 29
Cc1ccc(C(C(=O)NC2CCCCC2)N(CC2CCCO2)C(=O)CNC(=O)c2cccs2)cc1 (stereo not given)	CHRM1 antagonist 37
COc1ccc(CN(C)C(=O)C(Cc2ccccc2)NC(=O)c2ccccc2)cc1F (stereo not given)	CHRM1 antagonist 42
O=C1CCC(=O)N1c1ccc(NC2CCN(Cc3ccccc3)CC2)c([N+](=O)[O-])c1	none
CSc1ccccc1C(=O)C1CCCN(Cc2c(C)n(C)n(-c3ccccc3)c2=O)C1 (stereo not given)	CHRM1 antagonist 79
Cc1cc(C)n(C(=O)c2c([N+](=O)[O-])c(C)nn2C)n1	none
CN(C)CCC(=O)N1c2ccccc2Sc2ccc(C(F)(F)F)cc21	CHRM1 antagonist 99
COc1ccc(S(=O)(=O)N(C)c2ccc(C(=O)N3CCC(C(N)=O)CC3)cc2)cc1OC	CHO-K1 Ca antag 25
O=C(Nc1ccc(Cl)c(C(F)(F)F)c1)[C@@H]1CC=C[C@@H]2CCN(C3CC3)C(=O)[C@@H]21	CHO-K1 Ca PAM 47.4
COc1ccc(N2CC(C(=O)Nc3c4c(nn3-c3ccc(OC)cc3)CS(=O)(=O)C4)CC2=O)cc1 (stereo not given)	M1 PAM 25.6
COc1cc2c(-c3ccc4cc[nH]c4c3)c(-c3ccc(C#N)cc3)oc(=O)c2cc1OC	none
CC(=O)c1c(C)[nH]c(C(=O)COC(=O)C2CC2)c1C	none
OCC1(Cc2ccccc2)CCCN(Cc2ccc(-c3ccco3)cc2)C1 (stereo not given)	CHRM1 antagonist 44
CCc1cccc(OCC2Cn3c(nc4c3c(=O)[nH]c(=O)n4C)O2)c1 (stereo not given)	none
CC(C)(C#CC(O)(c1ccccc1)c1ccccc1)N1CCCCC1	CHRM1 antagonist 93
CCCCCCS(=O)[C@H]1CS(=O)(=O)C[C@@H]1S(=O)CCCCCC (stereo not given in full)	CHRM1 antagonist 19.5
Cc1ccc(NC(=O)C2(C)CCCN(C(C)C)C2)cc1C (stereo not given)	none
COc1cc(OC)c(OC)cc1CN1CCCC(C(=O)c2ccc3c(c2)OCO3)C1 (stereo not given)	none
Cc1cccc(OCc2nnc(SCC(=O)NCc3ccc4c(c3)OCO4)o2)c1	none
COc1cc(/C=C2\SC(=S)N(NC(=O)c3ccc(O)cc3)C2=O)ccc1O	M1 ag parental 23, M1 ag 37
O=[N+]([O-])/C=C/c1cn(Cc2ccc(F)cc2)c2ccccc12	CHRM1 antagonist 32.9
COc1ccccc1N(C)S(=O)(=O)c1ccc(C(=O)NCc2ccccc2CN2CCCC2)cc1	CHRM1 antagonist 35.9
O=C1CC(c2ccco2)CC2=C1C1c3ccccc3C(=O)N1c1ccccc1N2 (stereo not given)	none
COCc1ccc(C(=O)N(C)CC2CCCN(CCc3ccccc3F)C2)o1 (stereo not given)	CHRM1 antagonist 48.4
CC1CCN(CC(=O)N(C)c2c(N)n(Cc3ccccc3)c(=O)[nH]c2=O)CC1	none
CN(C(=O)COC(=O)CNC(=O)c1ccc2ccccc2c1)c1c(N)n(Cc2ccccc2)c(=O)[nH]c1=O	none
CCN(CC)C(CNC(=O)c1cc(=O)[nH]c2ccccc12)c1ccccc1Cl (stereo not given)	CHRM1 antagonist 55.5
CN(C)CCNC(=O)c1cccc(S(=O)(=O)Nc2ccc(F)cc2)c1	none
Nc1nc2c(s1)CCc1ccccc1-2	none
COc1cc(-c2noc(C)c2-c2ccc(N(C)C)nc2)cc(OC)c1OC	M1 ag parental 32, M1 ag 34
CCCCN1/C(=C/c2ccc3ccccc3[n+]2CC)Sc2ccccc21	M1 ag parental 19, CHRM1 antagonist 44, M1 ag 26
COc1cccc(N2C(=O)CC(N3CCN(CCN=CC4=C(O)CC(C)(C)CC4=O)CC3)C2=O)c1 (stereo not given)	M1 ag parental 19
Cc1cccc(C)c1OCC(O)Cn1ccnc1C (stereo not given)	CHO-K1 Ca antag 26
Cc1ccc(S(=O)(=O)N2CCN(C(=O)COC(=O)CC(C)c3ccccc3)CC2)c(C)c1 (stereo not given)	none
CC(C)(C)OC(=O)N1CCC(NC(=O)c2nc[nH]c2C(=O)NCc2ccccc2)CC1	none
CN(Cc1ccccc1)S(=O)(=O)c1ccc(Cl)c(C(=O)O)c1	none
O=C(CN1C(=O)COc2ccc(S(=O)(=O)N3CCOCC3)cc21)Nc1cccc(Cl)c1	none
CNCCC1Sc2ccccc2Oc2ccccc21 (stereo not given)	none
COc1ccccc1CNc1nc(NCc2cccc(OC)c2OC)c2sccc2n1	none
COc1cccc(NC(=O)C(NCCc2ccc(S(N)(=O)=O)cc2)c2ccccc2)c1 (stereo not given)	none
Cc1ccc(C)c(NC(=O)Cc2coc3cc4c(cc23)CCC4)c1	M1 PAM 27.8
CCC(=O)/C=C1\Sc2ccc(OC)cc2N1CC	none
CCOc1ccc(NS(=O)(=O)c2ccc(C(=O)N(C)Cc3cccc(OC)c3OC)cc2)cc1	none
COC(=O)CNC(=O)c1ccccc1C	CHO-K1 Ca antag 26
O=C(c1cccs1)N1CCN(C23CC4CC(CC(C4)C2)C3)CC1	CHRM1 antagonist 72.0
Cc1cc2c(c(=O)n1Cc1ccco1)C(c1cccnc1)C(C#N)=C(N)O2 (stereo not given)	CHO-K1 Ca antag 26
